Results filed as inconclusive are left out. The source made the active and inactive calls. The call rests on the fitted dose curve; in most records, active means well fitted inhibition curve with a large enough effect; inconclusive means small, poorly fitted or top-dose-only effect, or effect the other way; inactive means no such curve, though single readings can be large or run the other way.

Chain of Nuclear receptor ROR-gamma (Mus musculus) (P51450 whole entry, looked up, the tested form may be a part): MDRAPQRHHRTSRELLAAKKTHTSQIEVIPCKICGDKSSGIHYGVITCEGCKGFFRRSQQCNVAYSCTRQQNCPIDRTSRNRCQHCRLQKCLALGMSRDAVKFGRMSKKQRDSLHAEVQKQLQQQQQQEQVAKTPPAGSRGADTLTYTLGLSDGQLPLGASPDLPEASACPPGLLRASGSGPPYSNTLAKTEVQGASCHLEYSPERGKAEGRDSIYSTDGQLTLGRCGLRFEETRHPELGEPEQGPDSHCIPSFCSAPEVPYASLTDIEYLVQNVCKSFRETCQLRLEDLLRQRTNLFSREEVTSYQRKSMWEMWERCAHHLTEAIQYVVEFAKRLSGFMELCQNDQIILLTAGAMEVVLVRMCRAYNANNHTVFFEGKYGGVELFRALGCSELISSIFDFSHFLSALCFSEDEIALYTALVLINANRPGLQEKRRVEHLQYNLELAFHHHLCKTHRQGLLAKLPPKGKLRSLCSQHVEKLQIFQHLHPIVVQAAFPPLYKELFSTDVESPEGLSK

The assay deals with Nuclear receptor ROR-gamma (Mus musculus) (UniProt P51450). Nature of the assay: Concentration response confirmation assay for inhibitors of ROR gamma transcriptional activity. To be noted: Drosophila S2 Gal4-RORgamma UAS-luciferase, 20 h; series mostly up to 46.1 µM. The procedure, abridged:
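Stable Schneider cell line, Gal4 DNA-binding domain fused to ROR gamma, UAS-luciferase. Cmpd 1 hr RT → CuSO4 700 uM final → 20 hr RT → luciferase reagent 10 min → luminescence.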
Turning to `O=C(CCCN1C(=O)/C(=C/c2ccccc2Cl)SC1=S)NNC(=O)c1ccc(Cl)cc1Cl`, the Potency was 1.58 µM (active).

For the compound `CNc1cc(C(F)(F)F)nc(-c2ccccn2)n1`, the Potency is 3.97 µM (active).

For the compound `Cc1ccc(-c2n[nH]c(=S)n2/N=C/C=C\c2ccccc2[N+](=O)[O-])cc1`, the Potency entry was “inactive”.

As to `S=c1[nH]c(-c2ccc(Br)cc2)cn1CCc1ccccc1`, the Potency is 9.96 µM (active).

Take `CC(C)CC(=O)NS(=O)(=O)c1ccc(N)cc1`: the Potency result was “inactive”.

Consider `CCN(CC)c1ccc2cc(-c3nc4ccccc4[nH]3)c(=O)oc2c1`, for which the Potency was 3.97 µM (active).

In the case of `CC(C)(C)c1ccc(-c2noc(CCC(=O)Nc3cccnc3)n2)cc1`, the Potency was 0.0996 µM (active).

For `N=C1S/C(=C\c2ccco2)C(=O)N1c1nccs1`, the Potency is 0.141 µM (active).

`COc1ccc2oc(=O)c(C(=O)Nc3ccccc3C)cc2c1`: the Potency was 1.25 µM (active).

On to `CCN1CCCc2cc(CN(CCN3CCOCC3)C(=S)Nc3ccccc3C)ccc21`, for which the Potency was 9.96 µM (active).

With `O=C(COc1ccccc1Cl)NCCCN1CCOCC1`, the Potency result is “inactive”.

With `COc1ccc(-c2cc(C(=O)NNC3=NCCC3)c3c(C)nn(-c4ccccc4)c3n2)cc1`, the Potency is 4.45 µM (active).

Turning to `O=S(=O)(c1ccc(NC(=S)N/N=C/c2ccc(Oc3ccccc3)cc2)cc1)N1CCOCC1`, the Potency is 1.12 µM (active).

`O=C1CC(c2ccc(F)cc2)CC(O)=C1C1NCCc2ccccc21` (centres undefined): the Potency entry was “inactive”.

In the case of `Cc1cc(NC(=S)NC(=O)/C=C/c2ccc(S(=O)(=O)N3CCOCC3)cc2)ccc1Br`, the Potency was 7.05 µM (active).

In the case of `COc1ccc(/C=C/C(=O)NC(=S)NCC2CCCO2)cc1` (centres undefined), the Potency is 11.2 µM (active).

Take `Cc1cccc(-c2ocnc2C(=O)Nc2ccccc2NC(=O)c2ccccn2)c1`: the Potency was 2.23 µM (active).

On to `Oc1ccc(COCc2ccccc2)c2cccnc12`, for which the Potency was 1.58 µM (active).

`CC(C)(C)S(=O)(=O)c1cnc2c(-c3ccc(F)cc3)cnn2c1N`: the Potency was 11.2 µM (active).

On to `CC(C)(C)S(=O)(=O)c1cnc2c(-c3ccc(Cl)cc3)cnn2c1N`, for which the Potency was 4.45 µM (active).

With `COc1cccc(-c2cc(C(=O)N3CCc4ccccc4C3)[nH]n2)c1`, the Potency entry was “inactive”.

For the compound `S=c1[nH]nc(-c2ccc(Br)cc2)n1-c1ccc2c(c1)OCCO2`, the Potency was 1.58 µM (active).

`CCOc1ncccc1C(=O)OCC(=O)Nc1ccc(-c2nc3ccc(C)cc3s2)cc1`: the Potency was 0.396 µM (active).

With `O=c1c2cc(Br)ccc2[nH]c(=S)n1Cc1cccnc1`, the Potency is 11.2 µM (active).

With `CCOC(=O)C1CCN(c2ncnc3c2cnn3-c2ccc(OC)cc2)CC1`, the Potency result is “inactive”.

On to `Cc1cc(C)nc(-n2nc(C)cc2NC(=O)CNC(C)c2ccccc2)n1` (centres undefined), for which the Potency is 6.28 µM (active).

In the case of `CCOC(=O)c1ccc2nc(Nc3nc4ccc(F)cc4s3)sc2c1`, the Potency is 5.6 µM (active).

Take `O=C(NC(=S)Nc1nc(-c2ccc(Br)cc2)cs1)c1cccnc1`: the Potency entry was “inactive”.

As for `COc1ccc(-c2cc(C(F)(F)F)nc(S(=O)(=O)CCCC(=O)Nc3cccnc3Cl)n2)cc1OC`, the Potency was 11.2 µM (active).
